Data as given in PubChem BioAssay AID1868 (National Center for Advancing Translational Sciences (NCATS), 2009).
Hit rate of the full screen: of about 270,000 compounds, about 20 (0.007%) were called active. The call rests on the fitted dose curve; in most records, active means well fitted inhibition curve with a large enough effect; inconclusive means small, poorly fitted or top-dose-only effect, or effect the other way; inactive means flat fitted curve, though single readings scatter. The list is a sample of the results.

Biological target: Galactokinase (Homo sapiens) (UniProt P51570)
Experiment: qHTS Assay for Inhibitors of Human Galactokinase (GALK)
Details: Purified GALK, Kinase-Glo residual ATP luminescence; series mostly up to 57.5 µM
Source text: NIH Molecular Libraries Probe Production Centers Network [MLPCN] NIH Chemical Genomics Center [NCGC] MLPCN Grant: R03 MH085689-01 Assay Submitter (PI): Kent Lai (University of Utah School of Medicine, 50 N Mario Capecchi Drive, Salt Lake City, UT 84132) NCGC Assay Overview: Inherited deficiency of galactose-1-phosphate uridyltransferase (GALT) can result in a potentially lethal disorder called Classic Galactosemia (OMIM 230400). Several lines of evidence indicate that an elevated level of galactose-1-phosphate (gal-1-p), the product of galactokinase (GALK), is a major, if not sole, pathogenic mechanism in patients with classic galactosemia. Therefore, finding inhibitors of GALK is a potential novel therapy for this inherent metabolic disease and is the long term goal of this project. GALK (provided by the assay submitter) was assayed using ATP and D-(+)-Galactose (Sigma-Aldrich cat# G0750) as substrates. Promega Kinase-Glo Plus (cat# V3774) technology was used to detect the residual ATP following kinetic reaction. Briefly, the Kinase-Glo Plus contains Ultra-Glo [2] luciferase and D-luciferin which generates a bioluminescence signal from the remaining ATP.
NCGC Assay Protocol Summary: Three uL/well of ATP-buffer solution (35 uM ATP, 20mM HEPES pH8.0, 5 mM MgCl2, 60 mM NaCl, 1 mM DTT, 0.01% BSA final concentration) was dispensed into 1536-well, assay plates (Greiner, solid white medium-binding plates) with Aurora Discovery BioRAPTR Flying Reagent Dispenser (FRD; Beckton-Dickenson). Compound solution (23 nL) was transferred to the assay plate using the Kalypsys 1536-pin tool. One uL/well GALK-galactose solution (5 nM GALK, 100 uM galactose, 20 mM HEPES pH8.0, 5 mM MgCl2, 60 mM NaCl, 1 mM DTT, 0.01% BSA final concentration) was then added using the FRD yielding a total kinase reaction volume of 4 uL/ well. After 1 hour of room temperature incubation, 4 uL Kinase-Glo Plus reagent was added for a final assay volume of 8 uL/ well. Luminescence was detected with the ViewLux plate reader (Perkin Elmer, Waltham, MA) after 10 min incubation using a 1 sec exposure time and 2x binning.

Sequence of Galactokinase (Homo sapiens) (P51570 whole entry, looked up): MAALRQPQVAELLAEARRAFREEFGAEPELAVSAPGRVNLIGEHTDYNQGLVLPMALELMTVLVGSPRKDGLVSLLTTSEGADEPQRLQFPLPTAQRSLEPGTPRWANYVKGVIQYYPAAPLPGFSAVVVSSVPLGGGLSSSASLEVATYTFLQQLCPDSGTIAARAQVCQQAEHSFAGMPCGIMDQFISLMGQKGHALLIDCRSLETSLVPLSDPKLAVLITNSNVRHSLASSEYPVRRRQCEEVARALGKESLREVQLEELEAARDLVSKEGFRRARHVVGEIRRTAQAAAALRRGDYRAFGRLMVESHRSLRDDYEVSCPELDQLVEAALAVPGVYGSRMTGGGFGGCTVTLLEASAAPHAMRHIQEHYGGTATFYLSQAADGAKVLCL

outcome, inactive:
CCOC(=O)C(Cc1ccc(N)cc1)N1C(=O)c2ccccc2C1=O (stereo not drawn), COc1ccccc1N1CCN(/N=C/c2ccc(O)cc2O)CC1, CC(=O)N[C@@H](C)C(=O)N1CCC(n2nccc2NC(=O)CCCc2ccccc2)CC1, COc1ccc(C(=O)NCCSc2ccccc2C)cc1, CCOCc1nnc(NC(=O)CCS(=O)(=O)Cc2ccccc2)s1, CCC(=O)Nc1ccc(-c2ccc(N3CCCCC3)nn2)cc1, COc1ccc(-c2csc3ncnc(N4CCN(S(=O)(=O)c5ccccc5C#N)CC4)c23)cc1, CC(=O)Nc1ccc(S(=O)(=O)Nc2cc(C)cn(Cc3ccc(C)cc3)c2=O)cc1, COc1ccc(CN2CCCC(N3CCc4ccccc4C3)C2)c(O)c1 (stereo not drawn), CC1CCN(S(=O)(=O)c2ccc3c(c2)n(C)c(=O)n3C)CC1, Cc1ccccc1Nc1nc(-c2cccnc2)cs1, CC1=NN(C(N)=S)C(=O)C1N=Nc1cc(Cl)ccc1Cl (stereo not drawn), CC(C)(C)c1ccc(SCCc2ccncc2)cc1, O=C(/C=C/c1ccc([N+](=O)[O-])o1)NNC(=O)c1ccc(F)cc1, CC(C)(C)C(=O)NC1CC2CCCC(C1)N2C(=O)Nc1ccccc1F (stereo not drawn), Cc1cc(C)c2nc(N(CCN(C)C)C(=O)/C=C/c3cccs3)sc2c1, COc1ccc(C(=O)O/N=C(\N)c2ccccn2)cc1[N+](=O)[O-], CS(=O)(=O)N1CCN(C(=O)CSc2ccccc2)CC1, CCC(C)c1ccc(NC(=S)N2CCCC2)cc1 (stereo not drawn), O=C(CN1CCN(c2cccc(Cl)c2)CC1)Nc1ccc(S(=O)(=O)N2CCOCC2)cc1, CCc1ccccc1NC(=O)c1ccc2snnc2c1, CN(c1ccc(O)cc1)c1nc(-c2cccnc2)cs1, Cc1ccc(C(=O)Nc2nnc(C3=COCCO3)o2)cc1C, CCN1CCN(c2sc(S(C)(=O)=O)nc2S(=O)(=O)c2ccc(Cl)cc2)CC1, Cc1cccc(Nc2nc(-c3ccccc3)cs2)n1, COc1ccc(/C=C(\C#N)c2c[nH]c3ccccc23)cc1, COc1ccc(CCc2nc(-c3cccs3)no2)cc1, O=C(Nc1ncc([N+](=O)[O-])s1)C1COc2ccccc2O1 (stereo not drawn), COCCN1C(=O)N(c2ccc(Cl)cc2)C(=O)C1CC(=O)Nc1cc(OC)cc(OC)c1 (stereo not drawn), Cc1c(C)n(Cc2ccc(Cl)cc2)c2ccc(C(=O)NCCCN3CCOCC3)cc12, Cc1cccc2sc(N(CCCN(C)C)C(=O)CCS(=O)(=O)c3ccccc3)nc12, O=C(c1ccco1)N1CCN(C(=O)c2cc(-c3ccccc3F)no2)CC1, CCOC(=O)c1csc(CCNC(=O)c2oc3c(Cl)cc(C)cc3c2C)n1, COc1ccc(NC(=O)C/C(C)=N/NC(=O)c2cnccn2)cc1Cl, COc1ccc(/C=N/Nc2ccccc2C(=O)O)cc1, Cc1ccc(CNC(=O)C(=O)c2cn(CC(=O)N3CCOCC3)c3ccccc23)cc1, COc1ccc(C)cc1N(CC(=O)N1CCCC1)S(=O)(=O)c1ccccc1, CC(c1ccccn1)N(C)C(=O)c1ccc2nc(Cc3cccc(Cl)c3)oc2c1 (stereo not drawn), COc1ccc(OC)c(/C(C)=N\NC(=O)c2cc3cc(Cl)ccc3n2C)c1, O=C(O)c1ccccc1NC(=O)c1ccccc1-c1ccccc1C(=O)O, CCS(=O)(=O)Nc1ccc(C(=O)NCCSc2ccccc2)cc1, O=C(NCCc1ccc(Cl)cc1)c1cccc(N2CCCC2=O)c1, Cc1cc(=O)n2nc(N3CCCC(C(=O)NCc4ccc(Cl)cc4)C3)sc2n1 (stereo not drawn), Cc1ccc(C)c(S(=O)(=O)N2CCCOC2CNC(=O)C(=O)NC2CCCCC2)c1 (stereo not drawn), COc1ccc(C(=O)CCc2ccccc2O)c(OC)c1, O=C(/C=C/c1ccco1)NC(=S)N1CCCCC1, CN(Cc1cnccn1)C(=O)c1cc(COc2cccc(C(F)(F)F)c2)on1, O=C(N/N=C/c1c[nH]c2ccccc12)c1ccccc1O, Oc1ccccc1C1=NN(c2ccccc2)C(c2ccccc2)C1 (stereo not drawn), CCCN1CCn2c3c(c4cc(Br)ccc42)CCCC31 (stereo not drawn), COC(=O)c1cc(NS(=O)(=O)c2ccc3c(c2)c(=O)n(C)c(=O)n3C)cc(C(=O)OC)c1, CC(=O)c1ccc(S(=O)(=O)NCc2nnnn2-c2ccccc2)cc1, COc1cccc2[nH]c(C(=O)NCCc3ccccc3)cc12, Cc1cccnc1CC(C)NC(=O)c1cc(COc2cncc(Cl)c2)on1 (stereo not drawn), COc1ccc(N2CCN(C(=O)c3cccs3)CC2)cc1, Cc1onc(C(=O)Nc2ccc3c(c2)OCO3)c1[N+](=O)[O-], C/C(=N\Nc1nncc2ccccc12)c1ccc(Cl)c([N+](=O)[O-])c1, CC(=O)c1ccc(NC(=O)CCNS(=O)(=O)c2cc(Br)cnc2N)cc1, COc1ccccc1CCNC(=O)c1c(C)nn(CC(C)C)c1Cl, Cn1c(NC(=O)c2ccccc2)nc2ccccc21, C=CCNC(=S)/N=c1/ccccn1Cc1ccccc1, CCCCc1nc2cc(C(=O)N3CCCCC3CCO)ccc2o1 (stereo not drawn), COc1cccc(OCc2cc(C(=O)N3CCN(C(=O)c4ccco4)CC3)no2)c1, CCOc1ccc(C2C(C#N)=C(N)N(N(C)C)C3=C2C(=O)CCC3)cc1 (stereo not drawn), CC(=O)c1cccc(NC(=O)CN2C(=O)c3cccnc3Oc3ccc(Cl)cc32)c1, O=C(CN1CCN(S(=O)(=O)c2cc(Cl)ccc2Cl)CC1)c1ccc(O)c(O)c1, COc1ccccc1CCCNC(=O)C1CCC(=O)N(CCN2CCOCC2)C1 (stereo not drawn), COc1ccc(CCNCc2c(-c3ccccc3)n(C)c3ccccc23)cc1, CCn1nnnc1SCC(=O)Nc1ccc(N(C)C)cc1, O=C(CN1CCCCCC1)Nc1ccc(Br)cc1[N+](=O)[O-], COCCNC(=O)c1ccc2nc(Cc3ccc(OC)c(OC)c3)oc2c1, CCOc1ccc(C(=O)CCN2CCOCC2)cc1, O=C(c1cc(COc2ccc(F)c(F)c2)on1)N1CCOCC1, Cc1cc(Br)ccc1NC(=S)NC1CCCC1, CC(C)c1ccc(NC2CCCN(C(=O)c3ccncc3)C2)cc1 (stereo not drawn), CC(=O)c1ccc(OC(=O)N2CCOCC2)cc1, CCC(=O)Nc1ccc2nn(-c3ccc(F)cc3)nc2c1, C=CCc1cccc(/C=N/NC(=O)COc2ccc(-n3cnnn3)cc2)c1O, O=C(Cc1cccs1)Nc1ccc([N+](=O)[O-])cc1, COc1ccc(N2CCN(C3CCCCC3NS(=O)(=O)c3ccccc3)CC2)cc1 (stereo not drawn), CN(C)CCCNC(=S)N1CCC(c2nc3ccccc3[nH]2)CC1, COc1ccc(OCc2cc(C(=O)NCC3(C)COC3)no2)c(Cl)c1, O=C(N/C(=C\c1ccc([N+](=O)[O-])cc1)C(=O)N1CCCCC1)c1ccco1, c1ccc(-c2ccc(OCCN3CCOCC3)cc2)cc1, COc1cc(C(=S)N2CCOCC2)cc(OC)c1OC(=O)c1ccc([N+](=O)[O-])cc1[N+](=O)[O-], Cc1ccc(-c2noc(C3CCCN(C(=O)c4cccc(Cl)c4)C3)n2)o1 (stereo not drawn), C/C(=N\NC(=O)c1ccoc1C)c1ccccc1O, Cc1ccc(CNC(=O)C(=O)c2cn(CC(=O)N3CCCC3)c3ccccc23)cc1
